Source: the supplement of paper PMC8183993
Structures can show the parent of a compound that is named as a salt. ± gives the standard deviation of the averaged measurements. The full ranking holds about 3,200 compounds; the median of “nuclei count (viability) relative to DMSO” is about 99, and the lowest 2% start at about 16. The full list was thinned out, with the lowest values kept by preference.

Test system: U2OS
Test: nuclei count (viability) relative to DMSO (% of DMSO); higher = more viable cells
Settings: 10 µM; 24 h
Procedure: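 Primary image-based screen in U2OS cells: compounds at 10 uM for 24 h, then a 1 h o-propargyl-puromycin (OPP) pulse, click labelling, and high-throughput microscopy. Mean cytoplasmic OPP intensity and nuclei count were normalised to DMSO wells within each plate (DMSO = 100) and averaged over triplicate plates.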

SMILES	nuclei count
Oc1ccc2c3c1O[C@H]1c4[nH]c5c(c4C[C@@]4(O)[C@@H](C2)N(CC2CC2)CC[C@]314)C[C@@]1(O)[C@H]2Cc3ccc(O)c4c3[C@@]1(CCN2CC1CC1)[C@H]5O4 [nor-Binaltorphimine dihydrochloride]	99.1
O=C1/C(=C/c2ccccc2)C[C@@]2(O)[C@H]3Cc4ccc(O)c5c4[C@@]2(CCN3CC2CC2)[C@H]1O5 [BNTX maleate]	3.38
O=C1CC[C@@]2(O)[C@H]3Cc4ccc(O)c5c4[C@@]2(CCN3CC2CC2)[C@H]1O5 [Naltrexone hydrochloride dihydrate]	105
C[C@@H]1CC[C@@]2(OC1)O[C@H]1C[C@H]3[C@@H]4CC=C5C[C@@H](O[C@@H]6O[C@H](CO)[C@@H](O[C@@H]7O[C@@H](C)[C@H](O)[C@@H](O)[C@H]7O)[C@H](O)[C@H]6O[C@@H]6O[C@@H](C)[C@H](O)[C@@H](O)[C@H]6O)CC[C@]5(C)[C@H]4CC[C@]3(C)[C@H]1[C@@H]2C [Dioscin (Collettiside III)]	9.01
CC(=O)O[C@H]1CC[C@@]2(C)C(=CC[C@@H]3[C@@H]2CC[C@]2(C)C(=O)CC[C@@H]32)C1 [Dehydroisoandosterone 3-acetate]	96.3
CCN(CC)CCO[C@H]1CC[C@@]2(C)C(=CC[C@@H]3[C@@H]2CC[C@]2(C)C(=O)CC[C@@H]32)C1	97
CO[C@@H]1[C@H](OC(=O)NC(=O)CCl)CC[C@]2(CO2)[C@H]1[C@@]1(C)O[C@@H]1CC=C(C)C	92.6
Cc1onc(O)c1C[C@H](N)C(=O)O	102
CCC(=O)CCCCC[C@@H]1NC(=O)[C@H]2CCCCN2C(=O)[C@H]([C@@H](C)CC)NC(=O)[C@H](Cc2cn(OC)c3ccccc23)NC1=O [Apicidin]	54.1 ± 37
CN(C(=O)Cc1ccccc1)C(CN1CCCC1)c1ccccc1 (stereo unspecified) [N-MPPP Hydrochloride]	87.9
O=C1NC(=O)c2c1c1c3ccccc3n3c1c1c2c2ccccc2n1[C@H]1CC[C@@H]3O1	60.9
CN[C@@H]1C[C@H]2O[C@@](C)([C@@H]1OC)n1c3ccccc3c3c4c(c5c6ccccc6n2c5c31)C(=O)NC4 [Staurosporine]	10.1
O=C1CN=C(c2cccc(Br)c2)c2oc3ccccc3c2N1	78.5
Clc1ccccc1C(c1ccccc1)(c1ccccc1)n1cccn1	102
CC(C)(c1ccc(OCC2CO2)cc1)c1ccc(OCC2CO2)cc1 (stereo unspecified)	86.6 ± 6.1
CCN1C[C@]2(COC(=O)c3ccccc3N3C(=O)C[C@H](C)C3=O)CC[C@H](OC)[C@@]34[C@@H]5C[C@H]6[C@H](OC)[C@@H]5[C@](O)(C[C@@H]6OC)[C@](O)([C@@H](OC)[C@H]23)[C@@H]14 [Methyllycaconitine citrate]	109
CC(=O)N1CC[N+](C)(C)CC1 [4-Acetyl-1,1-dimethylpiperazinium iodide]	103
COc1cc([C@@H]2c3cc4c(cc3[C@H](O)[C@H]3COC(=O)[C@H]23)OCO4)cc(OC)c1OC [Podophyllotoxin]	15.6

SMILES	nuclei count
CC(C(=O)OC1CC2CCC(C1)N2C)c1ccc(Br)cc1 (stereo unspecified) [PG-9 maleate]	98.8
O=C1Nc2cc(Cl)c(Cl)cc2N2CCNCC12 (stereo unspecified)	95.9
CC12NC(Cc3ccccc31)c1ccccc12 (single isomer, unassigned; (+)) [(+)-MK 801 maleate]	94.2
O=C(CCCN1CCC2(CC1)C(=O)N(Cc1cccc(F)c1)CN2c1ccccc1)c1ccc(F)cc1 [3'-Fluorobenzylspiperone maleate]	29.4
COc1ccc(C[C@H]2NC[C@H](O)[C@H]2OC(C)=O)cc1 [Anisomycin]	12.5 ± 8.3
CC(C)n1cnc2c(C(=O)N[C@H]3CN4CCC3CC4)cc(Cl)cc21	96.2
CCCCC/C=C\C/C=C\C/C=C\C/C=C\CCCC(=O)Nc1ccc(O)cc1	97
COc1cc2c(cc1O)C(CCc1ccc(Cl)cc1)N(C)CC2 (stereo unspecified)	104
CC1(C)CCCC(C)(C)N1[O]	91.7
CC(C)(Cc1c[nH]c2ccc(Cl)cc12)NCCOc1ccccc1OCC1CC1	11.3
N#CC(C#N)=Cc1ccc(O)cc1 [Tyrphostin 8]	102
COc1ccc(C(=O)c2c(C)n(CCN3CCOCC3)c3cc(I)ccc23)cc1	80
C[CH2][Hg][S]c1ccccc1C(=O)[O-].[Na+] [Thimerosal]	5.97
CC(=O)C1=C(O)[C@@H]2[C@H]3c4c[nH]c5cccc(c45)C[C@H]3C(C)(C)N2C1=O [Cyclopiazonic acid]	75.5
CC(=O)C1=C(O)[C@@H]2[C@H]3c4c[nH]c5cccc(c45)C[C@H]3C(C)(C)N2C1=O [Cyclopiazonic Acid]	90.3
CC(C)(O)[C@H]1O[C@H]2CC[C@@]3(C)[C@@](O)(CC[C@H]4Cc5c([nH]c6ccccc56)[C@@]43C)C2=CC1=O [Paxilline]	91.2 ± 11
CN1C(=O)[C@]23CC4=CC=C[C@H](O)[C@H]4N2C(=O)[C@@]1(CO)SS3 [Gliotoxin]	36
Cc1ccc(C[N+](C)(C)C)o1 [5-Methylfurmethiodide]	91.6
